Data reported in PubChem BioAssay AID743291 (Broad Institute, 2014).
Potency and affinity values are given separately.

The molecules below were run against Caspase-3 (Homo sapiens) (UniProt P42574) (assay: human caspase-3 protease activity blockade – biochemical, fluorescence, cherry-picked samples, selectivity assay for caspase-6 allosteric inhibitor project, dose response (AID 743291)). Conditions: Recombinant caspase-3, Z-DEVD-R110 cleavage fluorescence; series mostly up to 35 µM; activity change, negative = inhibition: at the top concentration;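 active = signal drop with fitted half-maximal dose at most twice the top valid dose, active in every repeat; inconclusive = repeats disagree, or flat partial inhibition, or poor fit; inactive = inactive in every repeat, including opposite effects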.
Chain of Caspase-3 (Homo sapiens) (P42574 whole entry, looked up): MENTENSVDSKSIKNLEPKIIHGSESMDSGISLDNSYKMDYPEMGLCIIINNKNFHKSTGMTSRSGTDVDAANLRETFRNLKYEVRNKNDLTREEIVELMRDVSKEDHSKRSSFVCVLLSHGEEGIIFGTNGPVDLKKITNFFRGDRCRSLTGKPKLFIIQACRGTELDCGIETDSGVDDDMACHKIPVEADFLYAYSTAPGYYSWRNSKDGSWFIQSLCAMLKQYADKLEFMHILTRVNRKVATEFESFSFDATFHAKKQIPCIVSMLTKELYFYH

Activity change, negative = inhibition, inactive:
Nc1cc2nn(-c3ccccc3)nc2cc1Cl -1.99%
C/C(CC(=O)N1CCCC1)=N\NC(=O)c1cc2ccccc2cc1O 0.574%
COc1ccccc1NC(=O)COC(=O)c1ccc([N+](=O)[O-])s1 -44.9%
Cc1ccc(C)c(NC(=O)CN(C)C(=O)c2cccc(-n3cccc3)c2)c1 -1.83%
COc1ccc(OC)c(Nc2cc3ccccc3c(=O)[nH]2)c1 -0.092%
CN(C)CCCNc1cc(O)c2ncccc2c1 4.7%
O=C(Nc1ccc(S(=O)(=O)Nc2cnc3ccccc3n2)cc1)c1ccc(Cl)c([N+](=O)[O-])c1 2.61%
CCCSC1=N/C(=C\c2ccc([N+](=O)[O-])o2)C(=O)S1 -7.75%
CN(CC(=O)Nc1c(Cl)cccc1Cl)C(=O)c1cccc(-n2cccc2)c1 4.11%
O=C(COC(=O)c1ccc([N+](=O)[O-])s1)Nc1cccc(S(=O)(=O)NC2=NCCCCC2)c1 3.37%
Cc1[nH]nc(S(=O)CC(=O)O)c1[N+](=O)[O-] (stereo not drawn) -3.2%
CC(C)(C)c1ccc(NC(=O)COC(=O)c2ccc([N+](=O)[O-])s2)cc1 -9.48%
CC(CNc1ccccc1O)C(=O)O (stereo not drawn) -2.67%
CCCCN(C(=O)c1cccc(-n2cccc2)c1)c1c(N)n(Cc2ccccc2)c(=O)[nH]c1=O 0.487%
CCOC(=O)[C@H](Cc1c[nH]c2ccccc12)NC(=O)CN=[N+]=[N-] 1.19%
COc1cc(C)c2c(c1C=O)Oc1c(c(C)c(O)c3c1C(O)OC3=O)OC2=O (stereo not drawn) 4.05%
CO[C@H]1CN(C)C(=O)c2cc(NC(C)=O)ccc2OC[C@@H](C)N(C(=O)CC2CC2)C[C@H]1C 5.39%
COc1ccc(NC(=O)CN(C)C(=O)c2cccc(-n3cccc3)c2)cc1 0.781%
CCOc1c(O)ccc(/C=C2\SC(=S)NC2=O)c1[N+](=O)[O-] -3.04%
CCCCNC(=O)c1nc(C2CCNCC2)oc1-c1cccc(C(F)(F)F)c1 6.13%
Nc1cc(S(=O)(=O)O)cc([N+](=O)[O-])c1O 8.37%
Cc1cc(C=O)c(C)n1-c1cc(C(=O)O)cc(C(=O)O)c1 -0.391%
CN(CC(=O)Nc1ccccc1Cl)C(=O)COC(=O)c1ccc([N+](=O)[O-])s1 2.73%
O=C1NC(=O)C(=Cc2ccccc2[N+](=O)[O-])S1 1.62%
O=C(O)Cc1ccc(-n2cccc2)cc1 2.88%
Nc1c(O)cccc1C(=O)O 9.43%
CNS(=O)(=O)c1cccc(C(=O)OCC(=O)N2c3ccccc3NC(=O)C2(C)C)c1 -1.94%
Oc1cc(NCCc2cccnc2)cc2cccnc12 -1.7%
Oc1cc(NCCN2CCOCC2)cc2cccnc12 7%
COc1cc(-c2ccc(Nc3ccccc3C(=O)O)c(OC)c2)ccc1Nc1ccccc1C(=O)O -0.885%
NS(=O)(=O)c1ccc(NC(=O)COC(=O)c2ccc([N+](=O)[O-])s2)cc1 -0.1%
O=C(O)/C(=C\c1ccc(Cl)c([N+](=O)[O-])c1)c1ccc(S(=O)(=O)N2CCCC2)s1 2.29%
O=P(c1ccccc1)(c1ccccc1)c1cc(S(=O)(=O)O)ccc1O 0.416%
O=C(COC(=O)c1ccc([N+](=O)[O-])s1)Nc1ccc(F)cc1 -0.773%
O=C(COC(=O)c1ccc([N+](=O)[O-])s1)Nc1ccccc1 5.67%
O=C(Nc1ccc2nc3n(c(=O)c2c1)CCCCC3)c1c(F)ccc([N+](=O)[O-])c1F 3.48%
CCCN(C(=O)c1cccc(-n2cccc2)c1)c1c(N)n(Cc2ccccc2)c(=O)[nH]c1=O -0.571%
COc1ccc(S(=O)(=O)Nc2cc(Sc3ncn[nH]3)c(O)c3ccccc23)cc1 0.674%
